The source of these data is PubChem BioAssay (NCATS).

Where “and” joins values, the source holds several entries; their conditions need not be identical. Equal values may be shown once. Records with an inconclusive call do not appear. Where a call stands in place of a potency, no number is given. Calls of active or inactive are those of the source. Calls follow the shape of the dose curve; as a rule, active = well fitted cell-killing curve with a large enough effect; inconclusive = small, poorly fitted or top-dose-only effect; inactive = flat fitted curve, though single readings scatter.
Potency is read from the fitted curve at half-maximal effect.

A short description of the test: Cell Viability - LYMP2-026 (AID 989). Also: nearly all actives have a fitted effect of over 50% in size. The following applies: LYMP2-026 lymphoblastoid cell viability, qHTS; series mostly up to 92.2 µM. The text has this: NIH Chemical Genomics Center [NCGC]
NIH Molecular Libraries Screening Centers Network [MLSCN]
National Institutes of Environmental Health Sciences [NIEHS]
National Toxicology Program [NTP]
We have developed a 1536-well cell-based assay for quantitative high throughput screening (qHTS) against a number of cell lines to determine in vitro cytotoxicity of small molecules. This particular assay uses a human lymphoblastoid cell line (LYMP2-026) purchased from Coriell Institute for Medical Research.
NCGC Assay Protocol Summary:
The CellTiter-Glo luminescent cell viability assay (Promega) is a homogeneous method to measure the number of viable cells in culture. The end point readout of this assay is based on quantitation of intracellular ATP, an indicator of metabolic activity, using the luciferase reaction. Luciferase catalyzes the oxidation of beetle Luciferin to oxyluciferin and light in the presence of ATP. The luminescent signal is proportional to amount of ATP present.
Using the CellTiter-Glo luminescent cell viability assay, the amount of cellular ATP was measured in the lymphoblastoid cell line with complete culture medium following compound treatment for 24 hours. The assay was performed in opaque white Kalypsys 1536-well plates. In the screen, tetraoctylammonium bromide was used as positive control. Library compounds were measured for their ability to cause acute toxicity in the cell line, as reflected by a decrease in intracellular ATP levels, in a concentration-dependent manner. […] AC50 values were determined from concentration-response data modeled with the standard Hill equation.
qHTS protocol for CellTiter Glo lymphoblastoid cellular assay
[Step] [Parameter] [Value] [Description]
1. Reagent; 5 uL; 2500 lymphoblastoid cells/well
2. Time; 5 hr; 37 C incubation
4. Controls; 23 nL; Tetraoctylammonium bromide 6.4pM to 92 uM
5. Time; 24 hr; 37 C incubation
6. Reagent; 5 uL; CellTiter Glo reagent
7. Time; 30 min; Room Temperature
8. Detection; Luminescence; Viewlux plate reader
Keywords: cell viability, cytotoxicity, lymphoblastoid cell line, luminescence, NTPHTS, NTPHTS_NCGC, NIEHS, DSSTox, MLSMR, MLSCN, NIH Roadmap, qHTS, NCGC
(qHTS replaces the single test concentration by a dilution series.)
Regarding `O=[N+]([O-])c1ccc(F)c([N+](=O)[O-])c1`, the Potency result is “inactive”.

With `[O]=[Cr](=[O])([OH])[O][Cr](=[O])(=[O])[OH]`, the Potency is 15.8 µM (active) and 20 µM (active) and 12.6 µM (active).

Consider `C=CCN=C=S`, for which the Potency entry was “inactive”.

In the case of `O=C1C2CC=CCC2C(=O)N1SC(Cl)(Cl)Cl` (stereo unspecified), the Potency is 3.98 µM (active) and 6.31 µM (active).

On to `ClC=C(Cl)Cl`, for which the Potency entry was “inactive”.

In the case of `[Cl-].[Cl-].[Hg+2]`, the Potency is 20 µM (active).

On to `Clc1ccccc1Cl`, for which the Potency result was “inactive”.

In the case of `CC(C)(C)c1cc(O)ccc1O`, the Potency entry was “inactive”.

As for `COC1=CC(=O)O[C@@H](/C=C/c2ccccc2)C1`, the Potency entry was “inactive”.

On to `O=C/C=C/c1ccccc1`, for which the Potency result is “inactive”.

As to `O=[N+]([O-])c1ccccc1`, the Potency result was “inactive”.

On to `NNC(N)=O`, for which the Potency result was “inactive”.

In the case of `O=C(O)C(Cl)(Cl)Cl`, the Potency result was “inactive”.

With `CC(C)CCON=O`, the Potency result is “inactive”.

With `O=C1CCO1`, the Potency entry is “inactive”.

Turning to `O=Cc1ccco1`, the Potency result is “inactive”.

Consider `[O]=[Cd]`, for which the Potency result is “inactive”.

On to `CCOC(=O)c1ccccc1C(=O)OCC`, for which the Potency result is “inactive”.

Consider `COc1ccc2c(c1OC)C(=O)OC2C1c2cc3c(cc2CCN1C)OCO3` (stereo unspecified), for which the Potency entry was “inactive”.

Consider `CCCCCl`, for which the Potency result is “inactive”.

With `CCCCCCCCOC(=O)c1ccccc1C(=O)OCCCCCCCC`, the Potency entry was “inactive”.

For `CC(C)Nc1ccc(Nc2ccccc2)cc1`, the Potency was 39.8 µM (active).

As to `C[C@]12CCC(=O)C[C@@H]1CC[C@@H]1[C@@H]2CC[C@]2(C)[C@@H](O)CC[C@@H]12`, the Potency result is “inactive”.

Take `ClC(Cl)(Cl)Cl`: the Potency result is “inactive”.

Take `C[C@H]1CCC[C@H](O)CCCCCc2cc(O)cc(O)c2C(=O)O1`: the Potency result is “inactive”.

In the case of `Oc1cc(Cl)c(Cl)cc1Cl`, the Potency entry was “inactive”.

For `O=C1C=CC(=O)C=C1`, the Potency entry was “inactive”.

In the case of `O=CC=O`, the Potency result was “inactive”.

In the case of `S=C=S`, the Potency result was “inactive”.

As to `ClCC1CO1` (stereo unspecified), the Potency entry is “inactive”.

Take `C[C@H]1CC[C@@H]2[C@@H](C)[C@H]3[C@H](C[C@H]4[C@@H]5CC=C6CC(O[C@@H]7O[C@H](CO)[C@H](O)[C@H](O[C@@H]8O[C@H](CO)[C@@H](O)[C@H](O)[C@H]8O)[C@H]7O[C@H]7O[C@@H](C)[C@H](O)[C@@H](O)[C@H]7O)CC[C@]6(C)[C@H]5CC[C@]34C)N2C1` (stereo partly specified): the Potency result is “inactive”.
